Screening results from PubChem BioAssay.
An excerpt weighted towards active compounds, which were near 5.2% of everything screened.
Tau FP inhib – tau fibrillization inhibition (FP); 280,000 tested, 0.39% active; Potency, µM (highest dose often 57.7 µM), without a hit: at the highest dose activity, negative = inhibition, hits mostly inhibitors; K18 P301L tau heparin fibrillization, Alexa594 FP, 6 h; AID 1468; further: potency means the concentration at half of the fitted maximal effect; nearly all actives have a fitted effect of over 55% in size
Target sequence (P10636 561-689 P618L limits assumed): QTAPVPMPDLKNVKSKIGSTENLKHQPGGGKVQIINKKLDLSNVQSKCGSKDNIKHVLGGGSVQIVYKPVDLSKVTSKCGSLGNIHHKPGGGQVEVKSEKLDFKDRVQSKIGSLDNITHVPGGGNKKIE
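Heparin (20 uM) drove fibril formation of recombinant tau K18 P301L, 15 uM unlabeled with 0.24 uM Alexa 594 label, for 6 hr at 37 C in 100 mM sodium acetate pH 7. Fluorescence polarization (555/632 nm) read 1 hr after 30 uM ThT.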
Tau fibril ThT – inhibitors of human tau fibril formation, thioflavin T binding | P10636 | recombinant tau K18 P301L, heparin-induced fibrillization, ThT fluorescence | Potency, µM (series often up to 57.4 µM), without a hit: at the highest dose activity, negative = inhibition, most hits filed as inhibitors | 270,000 tested, 2.1% active | AID 1460; further: potency means the concentration at half of the fitted maximal effect; nearly all actives have a fitted effect of over 55% in size
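Aggregation was driven by heparin (20 uM final) acting on recombinant tau […] bearing P301L in 100 mM sodium acetate pH 7; fibrils were detected with Thioflavin T.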
Sfp PPTase inh – inhibitors of Bacillus subtilis Sfp phosphopantetheinyl transferase | Q9F4F7 | Biochemical Sfp PPTase activity, qHTS | Potency, µM, without a hit: largest response in the series, negative = inhibition, actives largely listed as inhibitors | 310,000 tested, 3.5% active | AID 1490;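 further: the enzyme is Sfp with the accession as filed and its product quenches rhodamine fluorescence; potency means the concentration at half of the fitted maximal effect; 0% = enzyme reaction without inhibitor and -100% = no enzyme wells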
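Sfp 15 nM + cpd, 15 min RT; start w/ rhodamine-CoA 5 uM, BHQ-2-YbbR 12.5 uM (final); 50 mM Hepes pH 7.6, 10 mM MgCl2, 0.01% NP-40, 0.01% BSA; read 525/598 nm at 0 and 30 min.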
Tau fluor counter – counter-screen for tau fibril formation inhibitors; tau K18 P301L (four-repeat tau fragment) Alexa594 fluorescence, heparin fibrillization; Potency, µM (top dose mostly 57.7 µM), without a hit: top-dose activity change, negative = decrease; 280,000 tested, 0.93% active; AID 1463; further: potency means the concentration at half of the fitted maximal effect; nearly all actives have a fitted effect of over 55% in size
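Human K18 P301L tau (15 uM unlabeled plus 0.24 uM Alexa 594-labeled, final) in 100 mM sodium acetate pH 7 was mixed with compound and 20 uM heparin and incubated 6 hr at 37 C.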
Coupling enz – inhibits coupling enzyme system, counter-screen for aldolase hits; coupling enzyme system counterscreen, AmpLite Red fluorescence; activity change, negative = inhibition, % at 58.2 µM, hits read low; 290,000 tested, 0.67% active; in the data active means activity change below about -30%
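Counterscreen lacking aldolase: glyceraldehyde-3-phosphate coupling-enzyme reagent preincubated 10 min at RT with compound (at 57.5 uM final), then substrate/coupling system with AmpLite Red added; fluorescence read at 525/598 nm after 20 min RT.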
Active calls of the source: *; ? = inconclusive; / = no result shown; [ ] = remark or other dose. Unless noted, the call rests on the fitted dose curve; in most records, active means well fitted curve in the direction sought with a large enough effect; inconclusive means small, poorly fitted or top-dose-only effect, or another doubt; inactive means no such curve, though single readings can be large; an effect the other way counts as inactive or inconclusive. Unless noted, on the % scale 0 is the no-effect control and ±100 the full control effect.

SMILES	Tau FP inhib	Tau fibril ThT	Sfp PPTase inh	Tau fluor counter	Coupling enz
O=C1NC(=S)N/C1=C/c1cccc([N+](=O)[O-])c1O	-8%	4.5µM*	-17%	?	6
COC(=O)C(C)Oc1ccc2c(c1)O/C(=C\c1ccco1)C2=O (stereo not given)	/	/	?	/	1
O=C(O)C/C=C(\NC(=O)OCc1ccccc1)C(=O)OCc1ccccc1	-6%	-6%	79µM*	-7%	2
CCC[n+]1c2ccccc2cc2ccccc21	/	/	50µM*	/	3
COc1cc([N+](=O)[O-])ccc1-c1ccc(/C=N\n2cnnc2)o1	/	/	-23%	/	-2
O=C(CN1CCCCC1)Nc1nnc(-c2ccc([N+](=O)[O-])cc2)s1	-2%	13µM*	4%	-15%	2
CS(=O)(=O)N1N=C(c2ccco2)CC1c1ccccc1Cl (stereo not given)	-3%	-14%	5%	-14%	1
CCc1ccc(Nc2nc(-c3cc4cccc(OC)c4oc3=O)c(CC)s2)cc1	11%	?	/	?	/
CCOC(=O)N1CCN(C(=O)C2CCN(S(=O)(=O)CC)CC2)CC1	?	8%	12%	25µM*[quencher]	1
CCCCS(=O)(=O)N1CCc2nc(-c3ccc(OC)cc3C)c3c(c2C1)CO[C@@H](c1ccccc1)C3	-2%[11.6 µM]	0%[11.5 µM]	4%	7%[11.6 µM]	3
CC(=O)Nc1sc(/C(C#N)=C/c2ccc(Cl)c(Cl)c2)nc1-c1ccc(C)cc1	3%	?	16µM*	25%	-44*
CCc1ccc(Nc2n[n+](-c3ccccc3)c(-c3ccc(N(CC)CC)cc3)s2)cc1	/	/	50µM*	/	0
CCC1OCCC=CC1C (stereo not given)	-7%[11.6 µM]	-6%[11.5 µM]	9%	-6%[11.6 µM]	0
O=S(=O)(NCC(c1ccco1)S(=O)(=O)c1cccs1)c1ccc(Cl)cc1 (stereo not given)	?	-13%	/	?	/
O=C(NCc1ccccc1Cl)c1ccc(CSc2nc3ccncc3[nH]2)cc1	-10%	-4%	17%	-15%	2
Cc1c(Cl)cccc1-n1ncc(C(=O)NCc2cccs2)c1C1CCN(C(=O)OC(C)(C)C)CC1	-1%	-12%	/	-17%	/
COc1ccccc1NCC(=O)c1ccc(Cl)cc1	/	/	50µM*	/	1
NCC1OC(OC2C(N)CC(N)[C@@H](O)[C@@H]2OC2O[C@H](CO)[C@@H](O[C@@H]3OC(CN)C(O)C(O)C3N)C2O)C(N)C(O)C1O (stereo not given in full)	1%	-3%	17%	-2%	5
Cc1cc(C)nc(N/N=C/C2=C(N3CCOCC3)C(=C\c3ccc(Cl)cc3)/CC2)n1	-9%	11µM*	-29%	-12%	-5
CCOc1ccc(/C=C/c2nc(C#N)c(N3CCN(c4ccc(OC)cc4)CC3)o2)cc1	0%	-10%	/	-12%	/
CCOC(=O)c1c(/N=C/c2cccc([N+](=O)[O-])c2O)sc(C)c1C	4%	?	40µM*	13%	-3
CC(C)C[C@H](NC(=O)CNC(=O)[C@H](CCC(N)=O)NC(=O)[C@H](CC(C)C)NC(=O)[C@H](CC(C)C)NC(=O)[C@H](CCCNC(=N)N)NC(=O)[C@H](CCC(N)=O)NC(=O)[C@H](CC(C)C)NC(=O)[C@H](CCCNC(=N)N)NC(=O)[C@H](C)NC(=O)CNC(=O)[C@H](CCC(=O)O)NC(=O)[C@H](CCCNC(=N)N)NC(=O)[C@H](CC(C)C)NC(=O)[C@H](CCCNC(=N)N)NC(=O)[C@H](CO)NC(=O)[C@H](CC(C)C)NC(=O)[C@H](CCC(=O)O)NC(=O)[C@H](CO)NC(=O)[C@@H](NC(=O)[C@H](Cc1ccccc1)NC(=O)[C@@H](NC(=O)CNC(=O)[C@H](CC(=O)O)NC(=O)[C@H](CO)NC(=O)[C@@H](N)Cc1cnc[nH]1)[C@@H](C)O)[C@@H](C)O)C(=O)N[C@H](C(N)=O)C(C)C	/	/	1%	/	-2
N#C/C(=N\Nc1ccccc1)C(N)=S	-1%	?	18µM*	-23%	7
O=C(NC1CCCCCC1)C(=S)NCc1ccccc1	10%	-15%	56µM*	-12%	-3
COc1cccc(/C=C2\CCc3ccccc3C2=O)c1	-11%	?	-22%	-21%	-2
SMILES	Tau FP inhib	Tau fibril ThT	Sfp PPTase inh	Tau fluor counter	Coupling enz
CCOc1ccc(/C=N/Nc2ccccn2)cc1	11%	?	-24%	-24%	3
O=C(O/N=C1/CCSc2ccccc21)c1ccccc1	-11%	?	79µM*	-19%	-1
Cc1cccc(NC(=O)c2nc[nH]c2C(=O)N[C@@H](CC(C)C)C(=O)OC(C)(C)C)c1	13µM*	8%	27%	?	-6
Cc1ccccc1Cc1n[nH]c(=S)n1N	3%	8%	-30%	9%	-2
CCN(CC)c1cc(C)c2cc(NC(=O)CNC(C)=O)ccc2n1	-1%	0%	20%	3%	0
C/C(=N\NC(=O)c1ccccc1F)c1ccc2c(c1)Nc1ccccc1S2	?	2µM*	-15%	3.5µM*[quencher]	3
CCCOc1cc(C)nc(-c2ccccc2O)n1	-2%	16µM*	-4%	?	4
c1ccc2sc(SSc3nc4ccccc4s3)nc2c1	/	/	56µM*	/	/
Cc1cc(-c2n[nH]c(=S)n2-c2ccccc2)nn1C	0%	-5%	79µM*	-5%	3
COc1ccccc1-c1ccc(/C=C2/C=C(CC(C)C)OC2=O)o1	3%	8.9µM*	50µM*	-27%	-8
O=C(N/N=C/C(Cl)=C/c1ccccc1)c1ccco1	-14%	-7%	-15%	-16%	2
COc1cc(/C=C2\SC(=S)N(NS(=O)(=O)c3ccccc3)C2=O)ccc1O	5%	14µM*	18%	-5%	12
Nc1nc(N)c(S(=O)(=O)c2ccccc2)c(Nc2ccc(F)cc2)n1	?	0%	/	?	/
NC(=O)c1c(NC(=O)C2c3ccccc3Oc3ccccc32)sc2c1CCCCC2	3%	?	35µM*	-13%	-4
CC(C)Oc1ccc(C(=O)N2CCN(c3nc4c(F)cc(F)cc4s3)CC2)cc1	?	1%	/	0%	/
Cc1[nH]c2ccccc2c1/C=N/Nc1nc(Nc2ccc(F)cc2)nc(N2CCOCC2)n1	?	28µM*	21%	32µM*[quencher]	-1
CCOc1ccc(N)c(SSc2cc(OCC)ccc2N)c1	/	/	2.8µM*	/	-1
COC(=O)c1[nH]c2cc(OC)ccc2c1N	-5%	?	25µM*	-21%	1
O=S(=O)(Nc1ccc(-n2cccc2)cc1)c1ccc(Cl)c(Cl)c1	14µM*	-9%	11%	?	-1
Cc1cc(-c2ccco2)c(C#N)c2nc3ccccc3n12	6%	-15%	50µM*	-7%	-23
C#CCOCCOCCOCCNc1nc(N2CCN(C(=O)[C@H](Cc3cc4ccccc4[nH]3)n3cc([C@@H](N)Cc4ccc(O)cc4)nn3)CC2)nc(N2CCN(C(=O)[C@H](Cc3cc4ccccc4[nH]3)n3cc([C@@H](N)CC(C)C)nn3)CC2)n1	-7%	?	56µM*	-5%	-1
CC(=O)Nc1sc(N/N=C/c2ccc(C)cc2)nc1-c1ccc(C)cc1	1%	?	3%	?	-3
O=C(Nc1nc2n(n1)C(c1ccccc1)C=C(c1ccccc1)N2)c1ccco1 (stereo not given)	-8%	?	56µM*	-1%	4
CCCN1/C(=C2/SC(=S)N(CC)C2=O)C=Cc2ccccc21	4%	?	?	?	-7
CC1(C)Nc2ccc(O)cc2-c2c1ssc2=S	?	11µM*	45µM*	?	-20
CC(C)COc1ccc(C(=O)OCCN2CCCCC2)cc1	/	/	6%	/	1
COc1ccccc1NC(=O)C1=C(C)Nc2nc(SCc3ccccc3Cl)nn2C1c1ccncc1 (stereo not given)	-4%	-6%	/	-8%	/
CCOC(=O)C1CCCN(C(=O)Cn2ncn3c(cc4sc(CC)cc43)c2=O)C1 (stereo not given)	3%	2%	/	4%	/
